Out of some 310,000 compounds screened, about 17,000 (5.5%) were called active. About 11% were inconclusive and are not listed. The rule behind the calls is not given here. The full list was thinned out, with actives kept by preference.

This test deals with T1, Nuclear receptor ROR-gamma (Mus musculus) (UniProt P51450).
T1 sequence (whole entry): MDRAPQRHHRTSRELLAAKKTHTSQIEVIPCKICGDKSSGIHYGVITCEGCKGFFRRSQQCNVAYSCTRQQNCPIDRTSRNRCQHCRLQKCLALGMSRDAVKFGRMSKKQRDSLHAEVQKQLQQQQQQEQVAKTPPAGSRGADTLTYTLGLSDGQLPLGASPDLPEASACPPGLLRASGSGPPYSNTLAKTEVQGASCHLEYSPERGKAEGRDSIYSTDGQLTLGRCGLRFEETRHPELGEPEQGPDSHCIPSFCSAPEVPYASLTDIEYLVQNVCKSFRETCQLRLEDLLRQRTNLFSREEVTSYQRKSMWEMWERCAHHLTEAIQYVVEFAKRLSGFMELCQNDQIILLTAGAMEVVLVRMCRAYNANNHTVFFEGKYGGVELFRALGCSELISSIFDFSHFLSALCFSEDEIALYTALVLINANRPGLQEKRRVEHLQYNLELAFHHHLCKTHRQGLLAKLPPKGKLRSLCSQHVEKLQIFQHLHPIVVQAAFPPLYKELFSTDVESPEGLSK
In words: qHTS for inhibitors of ROR gamma transcriptional activity. It counts as functional. Background: Quantitative high-throughput screening tests each substance at several concentrations.
For `COC[C@@H]([C@H](O)[C@H](O)C(=O)NCC[C@H](C)c1nc(/C=C/C[C@@H]2O[C@]3(C[C@@H](O)[C@@H]2C)O[C@H]([C@H](C[C@H](O)[C@H](C)[C@H](O)[C@H](C)/C=C(C)/C(C)=C/C=C/C(C)=C\C#N)OC)[C@H](OP(=O)(O)O)C3(C)C)co1)N(C)C`, the Potency was 0.0014 µM (active). On to `Cl[Te]1(Cl)OCCO1`, for which the Potency is 15.8 µM (active).

The record behind these values is ChEMBL document CHEMBL1201862, “PubChem BioAssay data set” (2004).
